This is a sample that favours compounds with a hit; in the whole collection about 3.7% have one here.
tim23-1 inh = growth inhibitors of tim23-1 mutant yeast; S. cerevisiae tim23-1 growth, BacTiter-Glo luminescence, 24 h; 330,000 compounds, 1.3% hits; inhibition, % at 20 µM;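 active means growth inhibition of the mutant yeast at or above 50%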;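 further: temperature-sensitive mutant grown at 25 °C; plate controls were DMSO-treated mutant yeast for no effect and medium wells lacking yeast for full effect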
PfHsp90 yeast 2 = growth inhibition of yeast expressing Plasmodium Hsp90. S. cerevisiae expressing PfHsp90, BacTiter-Glo ATP, 48 h; yeast lacking PDR1 and PDR3 efflux regulators. inhibition, % at 9.4 µM. 310,000 compounds, 0.32% hits. AID 504621;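 active means every replicate shows inhibition above about 80%, whatever the replicate mean, limit read from the data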;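 further: 0% = DMSO neutral controls and 100% = 20 µM radicicol positive controls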
NLRP3 yeast inh = blocks the NALP3 inflammasome reconstituted in yeast; Yeast reconstituted NLRP3/ASC/caspase-1, beta-gal luminescence, 24 h; 330,000 compounds, 0.39% hits; inhibition, % at 10 µM;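 active means inhibition of 50% or more; inactive means inhibition below 50%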;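 further: plate controls were induced DMSO wells for no effect and uninduced yeast grown without galactose for full effect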
tim10-1 inh = tim10-1 yeast growth inhibition. AID 463190. inhibition, % at 20 µM. S. cerevisiae tim10-1 ts strain growth, BacTiter-Glo, 24 h. 330,000 compounds, 2.2% hits;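 active means inhibition of at least 40%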;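 further: mutant grown at 25 °C; 0% = DMSO wells with yeast and 100% = wells holding no yeast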
TIM10 inh = TIM10 yeast growth inhibition. S. cerevisiae TIM10 strain growth, BacTiter-Glo luminescence, 24 h. inhibition, % at 10 µM. 330,000 compounds, 1.4% hits. AID 463195;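 active means inhibition of 40% or more at the single tested concentration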;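 further: wild-type TIM10 isogenic control strain grown at permissive 25 °C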
* marks the source's active call; other numbers are inactive results; / = no result shown; + = active, no number.

SMILES	tim23-1 inh	PfHsp90 yeast 2	NLRP3 yeast inh	tim10-1 inh	TIM10 inh
Cc1ccc2nc(-c3ccc(NS(C)(=O)=O)cc3)cc(-c3ccccc3)c2c1	35.4	137.2*	22.0	39.3	29.3
O=S(=O)(/C=C/c1ccccc1)NC1CCCCCC1	13.2	99.3*	42.0	-30.4	-137.2
Cn1c2ccccc2c2ccc3c(c21)C(=O)C=CC3=O	/	124.4*	/	/	/
Cc1cccc(C)c1N(CC(=O)NCc1ccccc1)C(=O)c1csnn1	23.9	-4.7	-2.6	3.9	-9.2
COc1ccc(-c2cc3cccc(OC)c3oc2=O)cc1	27.9	-7.4	34.5	24.9	7.7
O=C(Cn1cncn1)NCc1cc(F)ccc1F	8.0	-8.8	6.6	7.5	-0.8
CCCOc1ccc(/C=C/c2c([N+](=O)[O-])c(=O)n(C)c(=O)n2C)cc1	-9.1	-10.9	40.8	-0.7	3.9
O=C1C(=C(I)I)c2ccccc2-c2ccccc21	/	106.2*	/	/	/
CCOC(=O)c1c(C)oc2c1c(C(c1cccnc1)N1CCOCC1)c(O)c1ccccc12 (stereo not given)	34.9	90.9*	23.4	17.9	24.8
CC(C)(C)C1CCC(=NNC(=O)C(=O)NCc2cccnc2)CC1 (stereo not given)	6.0	/	24.5	-13.6	2.2
O=C(c1nc[nH]c1C(=O)N1CCN(c2ccccc2)CC1)N1CCN(c2ccccc2)CC1	-3.8	-3.8	0.6	2.6	7.7
COc1ccc(CNCc2cc3c(C(C)(C)C)nn(-c4ccccc4)c3[nH]c2=O)cc1	18.1	36.9	14.0	27.2	16.4
Cn1ccsc1=NC(=O)c1ccc(Cl)c([N+](=O)[O-])c1	-0.7	9.6	13.4	-0.8	-6.9
CN1CCC(NC(=O)c2cccc(Oc3ccccc3)c2)CC1	5.0	-17.5	18.1	0.3	4.7
COC(=O)CSc1nnc([C@H](Cc2ccccc2)NC(=O)OC(C)(C)C)o1	19.0	-4.6	11.8	15.9	-5.2
COc1ccc(C(=O)NC(=S)NNC(=O)c2cnccn2)cc1	9.5	94.0*	-3.0	13.7	12.5
O=C(NNS(=O)(=O)c1ccccc1F)c1sccc1-n1cccc1	-0.4	11.0	13.7	11.8	15.0
COc1cc(NS(=O)(=O)c2ccc(NC(=O)/C=C/C(=O)O)cc2)nc(OC)n1	-2.0	30.7	19.8	5.1	8.1
O=C(NCC1CCCO1)c1c(O)nc2sccn2c1=O (stereo not given)	35.5	/	28.1	3.2	-8.4
Cc1nc2c3cc(Cl)ccc3n(CCN3CCCCC3)c2s1	1.9	12.9	-69.7	24.9	15.6
Cc1ccc(OCC(=O)NNC(=S)NC(=O)C2CC2)c(C)c1	20.8	104.4*	42.3	20.5	-5.6
O=S(=O)(/C=C/c1ccccc1)NC1CCCCCCC1	28.6	88.4*	35.5	-6.9	-45.7
COc1cccc(-c2nn(C)c3sc(C(=O)N4CCOCC4)cc23)c1	14.8	18.4	1.3	24.2	3.4
CCS(=O)(=O)Nc1ccc(-c2cc(-c3ccccc3)c3cc(C)ccc3n2)cc1	/	69.1	/	/	/
CC(=O)c1ccc(OC(C)C(=O)NCC2(N3CCOCC3)CCCCC2)cc1 (stereo not given)	-1.8	-9.0	31.8	-3.9	-3.0
SMILES	tim23-1 inh	PfHsp90 yeast 2	NLRP3 yeast inh	tim10-1 inh	TIM10 inh
O=C1C=CC(=O)N1c1ccc2ccccc2c1	/	116.3*	/	/	/
COc1ccc(C(=O)COC(=O)c2cc([N+](=O)[O-])ccc2N2CCOCC2)c(OC)c1	-43.6	+	23.9	-28.2	-114.6
O=C(CNC(=O)OCc1ccccc1)NC(Cc1cnc[nH]1)C(=O)O (stereo not given)	/	-23.8	/	/	/
CC(=O)NCCNC(=O)c1ccc(CSc2nc3ccccc3s2)cc1	15.1	/	5.0	4.4	2.8
COC(=O)c1ccc(-c2ccc(/C=N/NC(=O)CC3(C)OCCCO3)o2)cc1	14.2	-1.4	10.6	6.8	-2.1
CC1(C)CC[C@]2(C(=O)O)CC[C@]3(C)C(=CC[C@@H]4[C@@]5(C)CC[C@H](O[C@@H]6O[C@H](C(=O)O)[C@@H](O)[C@H](O[C@@H]7OC[C@H](O)[C@H](O)[C@H]7O)[C@H]6O)C(C)(C)[C@@H]5CC[C@]43C)[C@@H]2C1	-83.8	107.8*	17.0	-252.9	-11.7
CC(C)OC(=O)c1ccc(NCc2cc(O)ccc2O)cc1	/	87.3*	/	/	/
Cc1cc(C)n(CC(O)Cn2c3ccccc3c3ccccc32)c(=O)n1 (stereo not given)	3.4	-39.1	21.2	0.0	19.1
Cc1ccc(C(=O)OCC(=O)NNC(=O)c2ccc([N+](=O)[O-])cc2)o1	6.1	/	18.2	10.5	2.2
O=C(COc1ccc(Br)cc1Cl)N1CCN(c2ccccn2)CC1	45.9	17.1	33.4	37.2	8.7
CC(C)(C)C(=O)NC(=S)NNC(=O)c1sc2ccccc2c1Cl	21.5	99.3*	31.7	-58.9	-3.9
COc1ccc2nc(Nc3nc(C)c(C(C)=O)s3)sc2c1	19.5	-15.7	25.1	18.1	28.3
O=C1C=CC(=O)N1c1ccc(Nc2ccccc2)cc1	/	126.0*	/	/	/
CC1=CC2C(C(O)CC3(C)C2CC(C)C32OCOC23COCO3)C2(C)C/C(=C\O)C(=O)C=C12 (stereo not given)	/	110.4*	/	/	/
C=C(C)COc1ccc(-c2[nH]ncc2Oc2cccc(OC)c2)c(O)c1	13.1	110.1*	-3.7	-40.6	38.8
Cc1csc(NC(=O)Cc2c(F)cccc2Cl)n1	20.4	10.1	-5.2	22.4	13.0
O=C(Nc1nc(-c2ccccc2)cs1)c1ccccc1NS(=O)(=O)c1ccc(F)cc1	6.9	102.9*	-6.1	-27.3	-83.5
CN(c1ccccc1)c1ccc(/C=C/[N+](=O)[O-])cc1	/	106.0*	/	/	/
CNS(=O)(=O)/C=C/c1ccccc1	2.9	24.1	1.8	-6.2	-7.9
Cc1ccc(OCC(=O)NNC(=S)NC(=O)C(C)(C)C)c(Br)c1	20.2	104.9*	37.0	11.1	-23.6
Cc1cccc(N2C(=O)C=CC2=O)c1	/	116.9*	/	/	/
O=C(CNC(=O)c1ccccc1)OCc1cc(=O)n2cc(Br)ccc2n1	7.0	-0.6	-5.3	15.4	-16.4
Cc1ccc(C(=O)N2CCN(c3ccccc3Cl)CC2)cc1[N+](=O)[O-]	46.5	105.4*	10.9	13.3	10.4
CSC1=NCCN1C(=O)Cc1ccc(F)cc1	-13.4	-6.2	5.5	-8.2	-1.7
O=C(Cc1ccccc1)NNC(=S)NC(=O)c1cccs1	-18.6	/	21.6	24.5	8.3
COc1cc(N2C(=O)C=CC2=O)c(OC)cc1Cl	-11.9	109.4*	-1.0	39.6	12.4
OC(Cn1cncn1)(c1ccccc1)c1ccccc1	26.6	91.8*	1.8	-20.7	0.1
O=C(OCc1ccccc1)c1ccc(NCc2cc(O)ccc2O)cc1	/	107.7*	/	/	/
CCOC(=O)C1CCN(C(=O)c2sc3nc(C)nc(N4CCC(C)CC4)c3c2C)CC1	33.4	-0.9	11.5	19.0	27.1
